# High-throughput results (PubChem BioAssay)
# NOMO-1 viab: STK33 inhibitor candidate reducing NOMO-1 cell viability. NOMO-1 AML viability, CellTiter-Glo luminescence, 72 h. inhibition, % (concentration not given with the values). actives 7.5% (n = 37,000); in the data active = inhibition above about 80%; inconclusive = no clear call, values can overlap the other calls
# PD-1 reverse act: activators reversing PD-1 mediated T-cell inhibition. activation, % (no concentration beside the values). AID 2316. primary human CD4 T cells, PD-L1 beads, CellTiter-Glo 96 h. 29,000 tested, under 10 active; call rule not given here;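 note: 0% = median vehicle wells and 100% = positive control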
# STK33 kin inh: blocks human STK33 kinase activity; Q9BYT3; ADP-Glo luminescence, MBP substrate; inhibition, % at 12.5 µM; actives 0.44% (n = 27,000); AID 2322; in the data active = inhibition above about 20%; inconclusive = no clear call, values can overlap the other calls
# Target sequence (Q9BYT3 whole entry, looked up): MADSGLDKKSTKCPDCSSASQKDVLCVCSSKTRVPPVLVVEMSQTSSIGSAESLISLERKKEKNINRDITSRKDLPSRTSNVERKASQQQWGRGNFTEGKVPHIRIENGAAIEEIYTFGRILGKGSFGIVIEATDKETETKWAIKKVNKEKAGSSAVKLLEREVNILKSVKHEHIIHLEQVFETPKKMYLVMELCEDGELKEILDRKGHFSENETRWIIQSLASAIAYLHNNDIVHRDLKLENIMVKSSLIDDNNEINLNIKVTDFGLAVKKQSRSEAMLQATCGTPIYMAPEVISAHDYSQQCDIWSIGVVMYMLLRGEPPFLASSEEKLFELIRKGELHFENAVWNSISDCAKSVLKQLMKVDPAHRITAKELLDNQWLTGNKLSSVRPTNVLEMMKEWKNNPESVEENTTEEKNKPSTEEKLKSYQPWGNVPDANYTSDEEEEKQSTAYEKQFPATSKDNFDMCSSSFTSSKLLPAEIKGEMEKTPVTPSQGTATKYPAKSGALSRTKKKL
# Active calls of the source: *; ? = inconclusive; / = no result shown. Only a selection was taken, and hits are over-represented in it overall.
SMILES,NOMO-1 viab,PD-1 reverse act,STK33 kin inh
CCOC(=O)CC1=Nn2c(nnc2-c2cccs2)SC1,-3,2,3
COc1ccc(CCN2CCC(Nc3nc4ccccc4n3Cc3ccc(F)cc3)CC2)cc1,114*,1,-1
Cc1ccc(Oc2ncccc2NC(=O)c2ccc(Cl)cc2Cl)c2c1CCC2,35,0,/
NC(=O)NCC#Cc1ccc2c(c1)[C@]1(C(=O)N2)[C@H](C(=O)N2CCCCCCC2)[C@H]2C(=O)O[C@H](c3ccccc3)[C@H](c3ccccc3)N2[C@@H]1c1ccc(O)cc1,/,/,12
CCS(=O)(=O)c1nc2ccccc2n1CC(N)=O,8,1,0
CC(=O)OC[C@]12[C@H](OC(C)=O)[C@H](OC(C)=O)[C@@H]3[C@@H](OC(C)=O)[C@@]14O[C@@]3(C)COC(=O)c1ncccc1CC[C@H](C)C(=O)O[C@@H]([C@H](O)[C@@H]2OC(=O)c1ccccc1)[C@]4(C)O,117*,-6,-1
Cc1ccc(-n2c(C)nnc2SCC(=O)Nc2cccc(C(F)(F)F)c2)cc1,-8,-2,-6
COC(=O)C1=CN(C23CC4CC(CC(C4)C2)C3)C=C(C(=O)OC)C1c1cccc(OC)c1,109*,0,/
COc1ccccc1C(=O)Nc1sc2c(c1C(=O)NCc1ccco1)CCCC2,91*,2,4
O=[N+]([O-])c1ccccc1NCCNS(=O)(=O)c1ccc(Br)cc1,-17,0,-3
O=C(Nc1cccc(Br)c1)C1CN(S(=O)(=O)c2ccccc2)CCN1S(=O)(=O)c1ccccc1 (stereo unspecified),11,/,4
CC(C)=CCCC1(C)C=Cc2c(c(C)cc3c2[nH]c2cc(O)ccc23)O1 (stereo unspecified),108*,-3,-6
CN1CCN(CC(=O)N2N=C(c3c(-c4ccccc4)c4cc(Cl)ccc4[nH]c3=O)CC2c2ccccc2)CC1 (stereo unspecified),124*,-12,0
Nc1nc(COc2cccc3cccnc23)nc(Nc2ccccc2)n1,91*,-8,1
C[C@H]1CN([C@@H](C)CO)C(=O)Cc2cc(N(C)C)ccc2O[C@@H]1CN(C)Cc1ccc(C(=O)Nc2ccccc2N)cc1,140*,0,/
O=C(CC1NC(=O)NC1=O)Nc1cccc(C(F)(F)F)c1 (stereo unspecified),1,2,2
O=C(CSc1nnc(-c2ccc([N+](=O)[O-])cc2)n1-c1ccccc1)Nc1ccccc1Cl,/,/,2
C=CCNC(=O)[C@H]1[C@@H]2C(=O)O[C@@H](c3ccccc3)[C@@H](c3ccccc3)N2[C@@H](c2ccc(O)cc2)[C@]12C(=O)Nc1ccc(C#CCC(C(=O)OC)C(=O)OC)cc12,/,/,1
OCC1CCCN1CC1CC1 (stereo unspecified),-7,0,/
N#CC1=C(N)C(C#N)(C#N)C(c2ccccc2)C2=C1CCCC2 (stereo unspecified),88*,-6,/
C[C@H](CO)N1C[C@H](C)[C@H](CN(C)Cc2ccc(Oc3ccccc3)cc2)Oc2c(NC(=O)Nc3ccccc3)cccc2C1=O,73,-2,/
CC(Oc1ccc2ccccc2c1)C(=O)NN (stereo unspecified),21,1,/
C[C@@H]1CN([C@H](C)CO)C(=O)c2cccc(NC(=O)Nc3ccc(C(F)(F)F)cc3)c2O[C@@H]1CN(C)Cc1ccc(Cl)c(Cl)c1,76,-4,/
Cc1ccc2c(c1)C(=O)C1(O)CCN(c3ccccc3)C1=N2 (stereo unspecified),109*,3,1
CC(=O)Nc1ccc(C(=O)CSc2nc3ccccc3o2)cc1,13,-1,7
SMILES,NOMO-1 viab,PD-1 reverse act,STK33 kin inh
C=C1C(=O)O[C@H]2C3=C(C)CCC[C@]3(C)C(=O)C[C@@H]12,121*,-35,1
Cc1ccc(S(=O)(=O)N2CCC(=O)c3ccccc32)cc1,110*,-2,/
COc1cc([C@H]2OC[C@H]3[C@@H]2CO[C@@H]3c2ccc3c(c2)OCO3)cc(OC)c1OC,-3,1,-2
C[C@@H]1CN([C@@H](C)CO)C(=O)c2cccc(NC(=O)c3nc4ccccc4s3)c2O[C@@H]1CN(C)Cc1ccccc1,104*,-5,/
C[C@@H]1CN([C@H](C)CO)C(=O)Cc2cc(NC(=O)Cc3ccccc3)ccc2O[C@H]1CN(C)Cc1ccc(C(=O)Nc2ccccc2N)cc1,28,1,/
CCOc1ccc(Br)cc1C(=O)NCCc1c[nH]c2ccccc12,35,/,10
COc1ccc(OC)c(S(=O)(=O)Nc2ccc(C(N)=O)cc2)c1,1,2,-7
COc1ccc(OC)c(NC(=O)CSc2nnc(-c3cccnc3)s2)c1,110*,/,3
CC(C)NC(=O)Nc1ccc2c(c1)C(=O)N([C@H](C)CO)C[C@@H](C)[C@H](CN(C)Cc1ccc(C(=O)Nc3ccccc3N)cc1)O2,15,2,/
COc1cc(OC)c2c(=O)c(O)c(-c3ccc(OC)c(OC)c3)oc2c1,102*,/,1
C[C@H](CO)N1C[C@H](C)[C@H](CN(C)Cc2ccc(Oc3ccccc3)cc2)Oc2c(NC(=O)Nc3ccc(C(F)(F)F)cc3)cccc2C1=O,117*,-10,/
COc1ccc(OC)c(S(=O)(=O)N2CCC(C(=O)Nc3ccc(Cl)cc3)CC2)c1,21,-1,2
COc1c(-c2ccc(O)cc2)oc2cc(O)cc(O)c2c1=O,41,0,4
CSc1ccccc1NC(=O)CN(C1CCCCC1)S(=O)(=O)c1ccc(F)cc1,46,-2,-1
COC(=O)c1ccc(Cl)c(NC(=O)CSc2nc(C)cc(C(F)(F)F)n2)c1,41,/,1
C[C@@H]1CCCCO[C@@H](CN(C)Cc2ccc(C(=O)Nc3ccccc3N)cc2)[C@@H](C)CN([C@H](C)CO)C(=O)c2cc(NC(=O)Nc3ccc(F)cc3)ccc2O1,111*,1,/
COc1ccc(S(=O)(=O)N(C)CC(=O)Nc2cc(C)ccc2C)cc1C,33,-1,-5
N#C[C@@H]1O[C@H](COC(=O)c2ccccc2)[C@@H](OC(=O)c2ccccc2)[C@H]1OC(=O)c1ccccc1,14,1,/
CC(Oc1ccc(Cl)cc1Cl)C(=O)NC(=S)Nc1cccc(NC(=O)c2cccs2)c1 (stereo unspecified),3,1,-3
COCCCN1C(=O)c2oc3ccc(Br)cc3c(=O)c2C1c1cccc([N+](=O)[O-])c1 (stereo unspecified),-11,1,1
C[C@@H]1CN([C@H](C)CO)C(=O)Cc2cc(NC(=O)Nc3ccc(F)cc3)ccc2O[C@@H]1CN(C)Cc1ccccc1,52,0,-3
COc1cccc(OCc2nc(-c3ccccc3)no2)c1,1,1,1
COc1ccc(-c2coc3c(OC)c(OC)ccc3c2=O)cc1,19,4,-1
O=C(Nc1ccccc1C(=O)O)c1cccc(S(=O)(=O)Nc2cccc(Br)c2)c1,-5,/,-4
C[C@H]1CN([C@@H](C)CO)C(=O)c2cccc(NC(=O)Nc3ccc4c(c3)OCO4)c2O[C@H]1CN(C)S(=O)(=O)c1ccc(Cl)cc1,92*,-4,/
Cc1ccc(Cl)c(OCC(=O)Nc2sc(C)c(C)c2C(N)=O)c1,8,1,0
